Screening data from PubChem.
Pol eta inh-1: blocks human DNA polymerase eta activity; recombinant Pol eta, fluorescent DNA replication assay; Potency, µM (highest dose often 114 µM), without a hit: at the top dose activity change, negative = inhibition, actives largely listed as inhibitors; hit rate 1.2% among 390,000; AID 588591; further: potency means the concentration at half of the fitted maximal effect; on the % scale 0 is the no-effect control and ±100 the full control effect
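Fluorescent replication assay: 50 nM final substrate added after a 15 min room-temperature compound preincubation with 10 nM enzyme. Signal taken at 0 min and again at 10 min.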
Pol kappa inh-1: inhibitors of human DNA polymerase kappa. Q9UBT6. hit rate 0.53% among 400,000. Potency, µM (top dose mostly 107 µM), for the others: top-dose activity, negative = inhibition, usual class: inhibitors. purified Pol kappa, fluorescent DNA synthesis assay, 10 min; further: potency means the concentration at half of the fitted maximal effect; on the % scale 0 is the no-effect control and ±100 the full control effect
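First, compounds were pin-transferred onto 10 nM Pol kappa. After 15 min at room temperature, substrate was added to 50 nM final. Fluorescence was then measured kinetically at 0 and 10 min.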
Pol beta inh-1: DNA polymerase beta (human) inhibition. P06746. Pol beta primer extension/strand displacement, fluorescence kinetic. Potency, µM (doses to about 114 µM), inactives show at the top dose activity change, negative = inhibition, hits mostly inhibitors. hit rate 1.3% among 340,000; further: potency means the concentration at half of the fitted maximal effect; on the % scale 0 is the no-effect control and ±100 the full control effect
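Kinetic readout of DNA synthesis with strand displacement by Pol beta. Compound and 10 nM enzyme sit 15 min at room temperature; 50 nM substrate starts the reaction, read immediately and at 10 min.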
POLI inh: DNA polymerase iota (human) inhibition. Q9UNA4. Potency, µM (titrated, usually from 115 µM), for inactives: at the top dose activity, negative = inhibition, usual class: inhibitors. hit rate 1% among 390,000. Pol iota fluorescent replication assay, 10 min; further: potency means the concentration at half of the fitted maximal effect
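Pol iota at 10 nM preincubated 15 min with compounds at room temperature; reaction started with fluorescent substrate, 50 nM final. Fluorescence read kinetically at 0 and 10 min; buffer-only wells as negative control.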
WRN inhibitor: WRN helicase (human) inhibition; Q14191; WRN helicase unwinding, fluorescent forked duplex, kinetic; Potency, µM (titrated, usually from 114 µM), without a hit: top-dose activity change, negative = inhibition, most hits filed as inhibitors; hit rate 0.46% among 360,000; AID 651768; further: potency means the concentration at half of the fitted maximal effect; on the % scale 0 is the no-effect control and ±100 the full control effect; nearly all actives have a fitted effect of over 55% in size
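Kinetic fluorescence helicase assay: unwinding of a quenched forked DNA duplex (100 nM final) with 2 mM ATP final raises red fluorescence (525/598 nm). Compounds sat 15 min at room temperature with 20 nM WRN beforehand.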
FEN1 inh: inhibitors of human flap endonuclease 1 | Recombinant FEN1 flap cleavage, fluorescence, 15 min | Potency, µM (doses to about 114 µM), without a hit: at the top dose activity change, negative = inhibition, usual class: inhibitors | hit rate 0.35% among 390,000; further: potency means the concentration at half of the fitted maximal effect; on the % scale 0 is the no-effect control and ±100 the full control effect; nearly all actives have a fitted effect of over 65% in size
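Steps: FEN1 (10 nM) dispensed; compound added by pin tool; 15 min at room temperature; substrate added to 50 nM final; reads at 0 min and 15 min; data normalized and fitted (four-parameter Hill).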
Pol beta inh-2: Human Pol beta inhibitor hit validation; shares compounds with Pol beta inh-1; Pol beta primer extension/strand displacement, fluorescence kinetic; Potency, µM, actives largely listed as inhibitors; hit rate 87% among 250; AID 540280; calls by dose curve; further: potency means the concentration at half of the fitted maximal effect
Klenow inh: Klenow polymerase inhibition, pol beta selectivity check. 250 tested, under 10 active. activity change, negative = inhibition, % at 57.1 µM. shares compounds with Pol beta inh-1. AID 540300. Klenow exo- polymerase counter-screen, fluorescent DNA substrate
HIV RT inh: HIV-1 RT inhibition, pol beta selectivity check. shares compounds with Pol beta inh-1. 250 tested, under 10 active. activity % (negative = inhibition, positive = activation), % at 57.1 µM. HIV-1 RT polymerase activity, counter-screen
BAZ2B confirm: inhibits human BAZ2B bromodomain, hit validation; shares compounds with Pol kappa inh-1; AlphaScreen BAZ2B / biotin-H3K14Ac peptide displacement; Potency, µM, actives largely listed as inhibitors; hit rate 100% among 25; calls by dose curve
AlphaScreen ctr: interferes with AlphaScreen signal in BAZ2B counterscreen. AID 588859. Potency, µM (titrated, usually from 57.1 µM), inactives show top-dose activity change, negative = inhibition, hits mostly inhibitors. shares compounds with Pol kappa inh-1. 25 tested, under 10 active. AlphaScreen biotin-His6 peptide bead counterscreen, signal decrease;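 active means clear concentration-dependent signal drop in the bead assay lacking the target, so a primary-screen artifact; inconclusive means weak, partial or single-dose response; inactive means no response, so a real primary hit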
TbPGK inh: TbPGK inhibition, hit validation; shares compounds with Pol kappa inh-1; hit rate 79% among 500; AID 686980; TbPGK coupled GAPDH assay, Kinase-Glo luminescence; Potency, µM (top dose mostly 57.5 µM), without a hit: top-dose activity change, negative = inhibition, hits mostly inhibitors; further: potency means the concentration at half of the fitted maximal effect; on the % scale 0 is the no-effect control and ±100 the full control effect; nearly all actives have a fitted effect of over 65% in size
POLI cherry-pick: Human Pol iota inhibitor confirmatory assay; hit rate 77% among 1,500; Pol iota primer extension, TAMRA/BHQ fluorescence; Potency, µM, actives largely listed as inhibitors; shares compounds with Pol kappa inh-1; further: potency means the concentration at half of the fitted maximal effect
Pol kappa inh-2: confirmation of human DNA polymerase kappa inhibitors; shares compounds with Pol eta inh-1; purified Pol-kappa, fluorescent strand-displacement substrate; Potency, µM, most hits filed as inhibitors; hit rate 76% among 920; further: potency means the concentration at half of the fitted maximal effect
Pol eta inh-2: Pol eta (human) inhibition, cherry-pick confirmation; shares compounds with Pol eta inh-1; hit rate 64% among 2,600; Pol eta primer extension, TAMRA/BHQ fluorescence, 10 min; Potency, µM, usual class: inhibitors; further: potency means the concentration at half of the fitted maximal effect
Active calls of the source: *; ! = not confirmed by another sample; [ ] = another dose, or the depositor's remark. Sampled rows, rich in hits. Any-hit rate of the full collection: about 2.4%. Unless noted, the call rests on the fitted dose curve; in most records, active means well fitted curve in the direction sought with a large enough effect; inconclusive means small, poorly fitted or top-dose-only effect, or another doubt; inactive means no such curve, though single readings can be large; an effect the other way counts as inactive or inconclusive.

Results for CNNC ?
Pol kappa inh-1: -7%[60.1 µM]

What do the screens show for `O=c1cc(OCc2ccccc2)cc[nH]1`?
Pol eta inh-1: -19%; Pol kappa inh-1: 4%; POLI inh: 53%; WRN inhibitor: 4%; FEN1 inh: 0%; BAZ2B confirm: 2.2*; AlphaScreen ctr: 10µM*

Results for COc1ccc(S(=O)(=O)Nc2ccccc2OC)cc1N=Nc1c(O)[nH]c(=S)[nH]c1=O ?
Pol eta inh-1: 22µM*; Pol kappa inh-1: inconclusive; POLI inh: inconclusive; WRN inhibitor: inconclusive; FEN1 inh: -20%; POLI cherry-pick: 42*; Pol kappa inh-2: 42*; Pol eta inh-2: inconclusive

How did CC(=O)[C@@H]1CC[C@H]2[C@@H]3CC[C@@H]4CC(=O)CC[C@]4(C)[C@H]3CC[C@]12C do in these assays?
Pol kappa inh-1: 8%[19.4 µM]

Results for COc1cccc(N=Nc2c(O)[nH]c(=S)[nH]c2=O)c1 ?
Pol eta inh-1: -10%; Pol kappa inh-1: 0%; Pol beta inh-1: 1%; POLI inh: inconclusive; WRN inhibitor: -14%; FEN1 inh: -21%

How did O=c1oc2ccccc2c(O)c1[C@H]1c2ccc(O)cc2Oc2c1c(=O)oc1ccccc21 do in these assays?
Pol eta inh-1: inconclusive; Pol kappa inh-1: -19%; Pol beta inh-1: 7%; POLI inh: -12%; WRN inhibitor: -12%[11.6 µM]; FEN1 inh: -3%; Pol eta inh-2: inconclusive

Results for NCCCC[C@H](NC(=O)[C@H](Cc1ccccc1)NC(=O)[C@H](CCCN=C(N)N)NC(=O)[C@@H](N)Cc1ccc(O)cc1)C(N)=O ?
Pol kappa inh-1: 6%[19.4 µM]

What do the screens show for `c1cncc([C@H]2CCCCN2)c1`?
Pol kappa inh-1: -9%[19.4 µM]

How did CCN(CC)C(=O)c1ccc2c(c1)C1C=CCC1C(C(=O)O)N2 (stereo unspecified) do in these assays?
Pol eta inh-1: 4µM*; Pol kappa inh-1: inconclusive; Pol beta inh-1: 35µM*; POLI inh: 13µM*; WRN inhibitor: 45µM*; FEN1 inh: inconclusive; TbPGK inh: inconclusive

How did CC(N)[C@H](O)c1ccc(O)c(O)c1 (stereo partly specified) do in these assays?
Pol eta inh-1: 3.2µM*; Pol kappa inh-1: 3µM*; Pol beta inh-1: 1.8µM*; POLI inh: 2.5µM*; FEN1 inh: 14µM*; POLI cherry-pick: 15*; Pol eta inh-2: 38*

Results for CCS(=O)(=O)C1=NN2C(=N)/C(=C\c3ccc(OC(=O)c4ccco4)cc3)C(=O)N=C2S1 ?
Pol eta inh-1: inconclusive; Pol kappa inh-1: -18%; Pol beta inh-1: -26%; POLI inh: -2%; WRN inhibitor: -11%; FEN1 inh: 17%

What do the screens show for `CN(C)[C@@H]1C(=O)C(C(N)=O)=C(O)[C@@]2(O)C(=O)C3=C(O)c4c(O)cccc4[C@@](C)(O)C3[C@H](O)C12` (stereo partly specified)?
Pol eta inh-1: 32µM*!; Pol kappa inh-1: 8.9µM*!; POLI inh: 13µM*; WRN inhibitor: 40µM*!; FEN1 inh: 16µM*!; POLI cherry-pick: inconclusive

How did CN1C(=O)NC(=O)/C(=C\c2ccc([N+](=O)[O-])o2)C1=O do in these assays?
Pol eta inh-1: 2.2µM*; Pol kappa inh-1: 14µM*; Pol beta inh-1: 100µM*; POLI inh: 2.5µM*; WRN inhibitor: 25µM*; FEN1 inh: 16µM*; TbPGK inh: 1.8µM*

What do the screens show for `C=C(C)C(=O)Nc1cccc(C2=NOC3(C2)C[C@H](C(N)=O)N(C(=O)CC)C3)c1` (stereo partly specified)?
Pol eta inh-1: 11µM*; Pol kappa inh-1: 79µM*; Pol beta inh-1: 3.5µM*; POLI inh: inconclusive; WRN inhibitor: -6%; FEN1 inh: -6%; Pol beta inh-2: 8.9*; Klenow inh: -17; HIV RT inh: 1; BAZ2B confirm: 7.1*; AlphaScreen ctr: -3%

Results for O=C1c2cccc3cc([N+](=O)[O-])cc(c23)C(=O)N1c1ccccc1O ?
Pol eta inh-1: -18%; Pol kappa inh-1: -12%; Pol beta inh-1: -1%; POLI inh: 95%; WRN inhibitor: 5%[57.1 µM]; FEN1 inh: 13%

What do the screens show for `CCN(CC)P(=O)(NC(=O)C(Cl)(Cl)Cl)N(CC)CC.[Cl-].[Cl-].[Cl-].[Nd+3]`?
Pol eta inh-1: inconclusive; Pol kappa inh-1: 79µM*; Pol beta inh-1: inconclusive; POLI inh: inconclusive; WRN inhibitor: inconclusive; FEN1 inh: inconclusive; TbPGK inh: inconclusive

Results for C[C@H]1CCCC=CC2C[C@H](O)C[C@@H]2[C@H](O)C=CC(=O)O1 (stereo partly specified) ?
Pol kappa inh-1: -5%[19.4 µM]; POLI inh: 32%; FEN1 inh: -1%
